Source: PubChem BioAssay (NCATS)
Results filed as inconclusive are left out. Values without a mark were called inactive. Active and inactive are the calls of the source. Calls come from the whole dose curve; as a rule, active = well fitted inhibition curve with a large enough effect; inconclusive = small, poorly fitted or top-dose-only effect; inactive = flat fitted curve, though single readings scatter.

Molecular target: Calcium and integrin-binding protein 1 (Homo sapiens) (UniProt Q99828)
Assay: Primary qHTS for Identification of Calcium Integrin Binding Protein 1 (CIB1) Competitor (AID 1508620);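 for activity change, negative = inhibition: GST tagged CIB1 binding a fluorescein labelled alphaIIb integrin peptide tracer; top concentration of the series differs between compounds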
Conditions: CIB1-GST / FITC-alphaIIb peptide fluorescence polarization; series mostly up to 114 µM; activity change, negative = inhibition: at the top concentration
Description: Assay Provider: Ulhas P. Naik, PhD Sidney Kimmel Medical College Thomas Jefferson University, Philadelphia, PA Primary function of platelets is to maintain hemostasis. At the site of vascular injury, platelets adhere to adhesive proteins such as collagen and von Willebrand factor. Adherent platelets are activated and generate soluble platelet agonists such as thrombin, ADP and thromboxane A2. Following exposure of circulating platelets to these agonists, results in platelet shape change, granule secretion and activation of platelet integrin alphaIIb-beta3. Ligand binding to activated integrin alphaIIb-beta3 triggers outside-in signaling, leading to platelet aggregation, stabilization of platelet plug, and clot retraction. Upon atherosclerotic plaque rupture also causes platelet plug formation, which underlies a number of cardiovascular diseases such as myocardial infraction and stroke. A number of anti-platelet drugs such as aspirin, clopidogrel, prasugrel, vorapaxar, and eptifibatide are currently available to prevent the thrombotic complications. However, these anti-platelet agents have several limitations including inherent variability in individual responses, developing resistance, and serious bleeding side effects. For these reasons they are not suitable for long-term protection. Based on the experiences with current anti-platelet drugs, it appears that the most useful therapeutic approach is to intersect the secondary responses such as integrin outside-in signaling or recruitment of platelets by TxA2 and secreted ADP. Compounds, which can largely preserve the primary hemostatic function of platelets but inhibit secondary response will be most desired therapeutic agents for treatment of cardiovascular disease. CIB1 is a calcium integrin binding protein, which specifically interact with the alphaIIb subunit of integrin alphaIIb-beta3. Binding of CIB1 to alphaIIb regulates the outside-in signaling in platelets, which is needed for thrombus stabilization and thrombus growth. […] Therefore, we propose that discovery of a small molecule that can prevent the association of CIB1 and alphaIIb-beta3 will be a potential anti-platelet agent that can block the thrombus formation without undue effect on hemostasis. Reference: [1] Naik MU, Nigam A, Manrai P, et al. CIB1 deficiency results in impaired thrombosis: the potential role of CIB1 in outside-in signaling through integrin alpha IIb beta 3. J Thromb Haemost.
PROTOCOL TABLES SEQUENCE No. (1, 2, 3, etc.); […] (e.g., Cells, Incubation, Reagent, etc.); VALUE and DESCRIPTION. 1; Reagent; 3 uL; Protein or buffer (4/3x) 2; Compound; 46 nL; Control inhibitor / compound library 3; Time; 15 min; Room temperature incubation 4; Reagent; 1 uL; Fluorescent labeled peptide (4x) 5; Time; 1000 rpm; Centrifuge 6; Time; 15 min; Room temperature incubation 7; Detection; Ex 480/ Em 540; ViewLux Fluorescence Read NOTES (numbers refer to sequence above) 1; Protein Mixture: C1B1-GST (final concentrations of 1 uM). […] 3; Room temperature incubation. 4; Fluorescent Labeled Peptide: FITC-aIIb (final concentration of 100 nM). Sequence of alphaIIb peptide: Acetyl-[…]-FITC (purity is 95.83%). 5; Centrifuge 1000 rpm (164 g) for 15 seconds. 6; Room temperature incubation. 7; ViewLux Fluorescent Polization Read: excitation = 480(20) / emission = 540(25) S and P; FITC Dichroic mirror.
% is set by controls: 0 for no effect and ±100 for the full control effect; potency is the fitted concentration of half-maximal effect.

Sequence of Calcium and integrin-binding protein 1 (Homo sapiens) (Q99828 whole entry, looked up): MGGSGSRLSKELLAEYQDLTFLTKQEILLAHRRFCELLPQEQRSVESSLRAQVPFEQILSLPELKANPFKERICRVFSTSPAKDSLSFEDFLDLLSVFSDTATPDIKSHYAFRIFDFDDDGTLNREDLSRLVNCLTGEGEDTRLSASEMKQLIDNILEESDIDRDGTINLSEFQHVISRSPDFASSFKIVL

SMILES | activity change, negative = inhibition | Potency
CN(C)C(=O)Oc1cc(OC(=O)N(C)C)cc(C(O)CNC(C)(C)C)c1 (stereo not given) | 1.41% | 
O=C(O)CCCCCCNC1c2ccccc2CCc2ccccc21 | 4.5% | 
C[C@H]1CNCCc2ccc(Cl)cc21 | 2.92% | 
C[N+](C)(C)CCOC(=O)C(O)(c1ccccc1)c1ccccc1 | 10.1% | 
COc1ccc2c(C(=O)c3ccc(Cl)cc3)c(C)n(CC(=O)O)c2c1 | 1.5% | 
Cc1cccc(Cc2cnc[nH]2)c1C | 4.96% | 
C#C[C@]1(O)CC[C@H]2[C@@H]3CCC4=CC(=O)CCC4=C3C=C[C@@]21CC | 4.51% | 
O=C(O)Cc1ccccc1 | -1.12% | 
COP(=S)(OC)Oc1ccc(Sc2ccc(OP(=S)(OC)OC)cc2)cc1 | -11.9% | 
Cc1nnc2n1-c1sc(CCC(=O)N3CCOCC3)cc1C(c1ccccc1Cl)=NC2 | -5.57% | 
CC1COC2(c3ccccc3Cl)c3cc(Cl)ccc3NC(=O)CN12 (stereo not given) | -3.15% | 
OC(O)C(Cl)(Cl)Cl | -3.61% | 
CCCC[N+]1(C)[C@@H]2CC(OC(=O)[C@H](CO)c3ccccc3)C[C@H]1[C@@H]1O[C@@H]12 (stereo not given in full) |  | inactive
CCc1ccc(C2CCNCC2)cc1 | -2.57% | 
O=C1CN2CCOC2(c2ccccc2Cl)c2cc(Cl)ccc2N1 (stereo not given) | 2.14% | 
C1CN2CCC1CC2 | -2.01% | 
C[C@@H]1CC[C@H]2[C@@H](C)C(=O)O[C@@H]3O[C@@]4(C)CC[C@@H]1[C@]32OO4 | -3.95% | 
CCCCCCCCC(=O)NCc1ccc(O)c(OC)c1 | -3.29% | 
COC(=O)C1=CCCN(C)C1 |  | inactive
CN1C[C@@H](NS(=O)(=O)N(C)C)C[C@@H]2c3cccc4c3c(cn4C)C[C@H]21 | -16.5% | 

SMILES | activity change, negative = inhibition | Potency
CCCOC(=O)Cc1ccc(OCC(=O)N(CC)CC)c(OC)c1 | 2.45% [at 57.7 µM] | 
O=c1n(Cl)c(=O)n(Cl)c(=O)n1Cl | -4.27% | 
CCN(Cc1ccc(Cl)nc1)/C(=C/[N+](=O)[O-])NC | -2.33% | 
COc1cc(N)c(Cl)cc1C(=O)NC1CN2CCC1CC2 (stereo not given) | 4.71% | 
O=C(N[C@@H]1N=C(c2ccccc2F)c2cccc3c2N(CC3)C1=O)c1cc2ccccc2[nH]1 | -1.03% [at 30.2 µM] | 
CC(C(O)c1ccccc1)N(C)C/C=C/c1ccccc1 (stereo not given) | 2.22% | 
Clc1ccc(CSC(Cn2ccnc2)c2ccc(Cl)cc2Cl)cc1 (stereo not given) | 5.15% | 
COc1ccc2c3c1O[C@H]1[C@@H](O)C=C[C@H]4[C@@H](C2)N(C)CC[C@@]341 | 1.05% [at 228 µM] | 
CNC(=O)Oc1cccc2ccccc12 | 1.22% | 
O=c1[nH]c2cc(Cl)ccc2n1C1CCNCC1 | -0.277% | 
CN(C)C(=S)SSC(=S)N(C)C |  | 39.8 µM (active)
CCOC(=O)c1cncn1C(C)c1ccccc1 (stereo not given) |  | inactive
CNC(C)Cc1ccccc1OC (stereo not given) | -1.54% | 
CC1=C2[C@H]3OC(=O)[C@@H](C)[C@@H]3CC[C@@]2(C)C=CC1=O | 2.79% | 
O=C(NC(=O)c1c(F)cccc1F)Nc1cc(Cl)c(OC(F)(F)C(F)C(F)(F)F)cc1Cl (stereo not given) | 2.17% | 
C[C@]12CC[C@H]3[C@@H](CCC4=CC(=O)CC[C@@]43C)[C@@H]1CC[C@@H]2C(=O)O | -0.895% | 
NCc1cccnc1 | -4.01% | 
CC(CC(C(N)=O)(c1ccccc1)c1ccccc1)N(C)C (stereo not given) | -0.29% | 
CNC(=O)NC(O)C(Cl)(Cl)Cl (stereo not given) | 7.87% | 
CCCN(CCC)CCc1c[nH]c2ccccc12 | 2.61% [at 228 µM] | 
